Data from PubChem BioAssay AID652025 (National Center for Advancing Translational Sciences (NCATS), 2013).
Screen size: about 360,000 compounds; about 240 (0.067%) were called active. Cut-off read from the data, not from the text of the source: active = activation above about 50%; inconclusive = mostly about 30% to 49%; inactive = weaker than that. This excerpt belongs to a sample that is enriched for actives.

Assay: qHTS of IL-2 Activators; note: 0% is about no effect
Conditions: IL-2 activation reporter assay, cell-based qHTS; hits give high values; in transgenic mouse T cells; stimulated with anti-CD3/CD4/CD28 beads
Summary of the method: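 Unstimulated transgenic mouse T cells, 750 per well, received compound and, after 60 minutes, anti-CD3/anti-CD4 bead plus anti-CD28 stimulation. EGFP and DsRed were quantified after 18 hours.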

activation, inactive:
Cc1ccc(OCCNC(=O)CN2C(=O)NC3(CCCC3)C2=O)cc1 -0.135%
COCCN(C(=O)CCC(=O)Nc1nccs1)C(C(=O)NCCC(C)C)c1ccc(F)cc1 (stereo not given) -1.07%
COc1ccc(-c2ccc3[nH]c4c(c3c2)CCN2C[C@H]3[C@H](C)ON(C)[C@H]3C[C@@H]42)cc1 -3.69%
CC(=O)N1CC[n+]2c(-c3ccc([N+](=O)[O-])cc3)csc21 -2.73%
COC(=O)c1cc2c(ccn2C)n1C -0.203%
COc1cccc(C(NC(C)=O)c2nc(-c3ccccc3OC)cs2)c1 (stereo not given) 0.438%
CC(C)C[C@@H](N)c1nnc(SCC(=O)c2ccc(Cl)cc2)o1 0.422%
Cc1ccc(CNC(=O)Cn2cnc3c(NCc4ccccc4)ncnc32)o1 -0.27%
O=C1Cc2ccccc2Sc2ccc(Cl)cc21 -0.448%
CCOc1ccc(C(=O)NC(C(=O)NCc2ccccn2)C(C)C)cc1 (stereo not given) -4.42%
CCCc1cc(=O)[nH]c(SCc2cc(=O)oc3c(C)c(C)ccc23)n1 -0.327%
COc1ccc(CCNC(=O)c2ccc(NC(=O)CC3SC(N4CCCCC4)=NC3=O)cc2)cc1OC (stereo not given) 1.44%
Cc1cc(C)cc(C(=O)NC(CC(N)=O)c2ccc(N3CCC(N4CCCCC4)CC3)c([N+](=O)[O-])c2)c1 (stereo not given) -0.417%
Cc1c2cn[nH]c(=O)c2c(C)n1Cc1ccc(F)cc1 -0.791%
CCN(CC)S(=O)(=O)c1ccc(N2CCN(C)CC2)c(NC(=O)Nc2ccccc2F)c1 -1.22%
CCOC(=O)[C@]12CCCC=C1N(Cc1cccc3ccccc13)C(=O)[C@H](CC(=O)NCC13CC4CC(CC(C4)C1)C3)C2 -1.16%
CCC(C)Sc1nc2c(cnn2-c2ccc(F)cc2)c(=O)[nH]1 (stereo not given) -4.9%
NC(=O)COC(=O)c1ccc2c(c1)C(=O)N(Cc1ccco1)C2=O -0.0741%
Cc1cc(C)cc(N(CC(=O)N2CC=C(c3ccccc3)CC2)S(=O)(=O)c2c(C)noc2C)c1 -2%
CON(C)S(=O)(=O)c1ccc2c(c1)NC(=O)C1CCCN21 (stereo not given) -2.38%
CC1CC(NC(=S)N(C)C)CC(C)(C)C1 (stereo not given) -1.93%
O=C(O)c1ccccc1N=N/C(=N/Nc1cc(S(=O)(=O)O)ccc1O)c1ccccc1 0.118%
CCO[C@H]1OC(C(=O)N2CCOCC2)=C[C@@H](c2ccc3c(c2)OCO3)[C@@H]1CCCO -0.126%
Cc1c(C(=O)OCC(=O)N2CCCC2=O)oc2ccccc12 -1.29%
O=C1/C(=C\c2cccnc2)CN(Cc2ccccc2)C/C1=C\c1cccnc1 -0.836%
O=C(Nc1ccc(F)c(Cl)c1)C1CCN(S(=O)(=O)c2cccnc2)CC1 -4.67%
Cn1cccc1C1(C(F)(F)F)NCCNC1=O (stereo not given) -1.5%
CCCN(CC1CC1)C(=O)COC(=O)c1ccc(C)cc1O -0.72%
CC1(Oc2ccc(Cl)cc2)CCN(Cc2csc3ccccc23)C1 (stereo not given) 0.192%
Cc1c(C(=O)NC(=S)NCc2cccnc2)oc2ccccc12 -3.54%
CCOc1ccccc1NC(=O)C12CC3CC(C1)CC(c1ccc(C)cc1)(C3)C2 -4.57%
Cc1cc(NC(=O)c2cc(-c3cccs3)on2)nn1Cc1ccc(Cl)cc1 0.242%
CC(C)CN1C(=O)CN(S(C)(=O)=O)CC1(C)C(=O)NCc1ccccc1 (stereo not given) -0.324%
CCCn1c(C(Cc2ccccc2)NC(=O)COC)nc2ccccc21 (stereo not given) 0.549%
OCCCC1CCCCN1Cc1nc(Cc2ccccc2Cl)no1 (stereo not given) 1.46%
